Compounds with a hit are over-represented: about 1.2% of the library has one in this group of screens.
KAT2A inh – inhibitors of human GCN5L2 histone acetyltransferase; Q92830; GCN5L2 HAT assay, ThioGlo1 CoA-SH fluorescence; Potency, µM (titrated, usually from 58.9 µM), usual class: inhibitors; 390,000 compounds, 0.21% hits; AID 504327
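Fluorescence readout, Ex340nm/Em540nm: ThioGlo1 (50uM final) reacts with free CoA thiol released as 20nM GCN5L2 acetylates H3(1-25) peptide (75uM) using acetyl-CoA (70uM). Compound and enzyme sat 15 min beforehand; 20 min room-temperature reaction.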
RGS12 GoLoco inh – inhibitors of human Gai1-RGS12 GoLoco interaction (red fluorophore); P63096; Gai1:RGS12 GoLoco peptide FP, rhodamine, 10 min; Potency, µM (titrated, usually from 61.6 µM), actives largely listed as inhibitors; 230,000 compounds, 0.44% hits; AID 880; active = well fitted inhibition curve with a large enough effect, not every such curve was filed as active; inactive = no such curve, though single readings can be large or run the other way; note: nearly all actives have a fitted effect of over 30% in size
TexasRed fluor – alters Texas Red total fluorescence, flagging assay interference | AID 1479 | 280,000 compounds, 0.29% hits | Potency, µM (titrated, usually from 106 µM) | TRb/SRC2 Texas Red total fluorescence interference; active = well fitted curve in either direction with a large enough effect; inconclusive = small, poorly fitted or top-dose-only effect
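Flags fluorescent or light-absorbing compounds by total fluorescence, S + 2P, at 555 nm excitation and 632 nm emission. Mixture: 20 nM Texas Red SRC2 peptide, 0.6 uM human TRb LBD, 1 uM T3, 5% DMSO; compound exposure 5 h at ambient temperature.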
VDR inh – blocks the human vitamin D receptor; P11473; VDR-SRC2-3 peptide fluorescence polarization, 2 h; Potency, µM, most hits filed as inhibitors; 400,000 compounds, 0.93% hits; AID 504847
Target sequence (P11473 whole entry, looked up): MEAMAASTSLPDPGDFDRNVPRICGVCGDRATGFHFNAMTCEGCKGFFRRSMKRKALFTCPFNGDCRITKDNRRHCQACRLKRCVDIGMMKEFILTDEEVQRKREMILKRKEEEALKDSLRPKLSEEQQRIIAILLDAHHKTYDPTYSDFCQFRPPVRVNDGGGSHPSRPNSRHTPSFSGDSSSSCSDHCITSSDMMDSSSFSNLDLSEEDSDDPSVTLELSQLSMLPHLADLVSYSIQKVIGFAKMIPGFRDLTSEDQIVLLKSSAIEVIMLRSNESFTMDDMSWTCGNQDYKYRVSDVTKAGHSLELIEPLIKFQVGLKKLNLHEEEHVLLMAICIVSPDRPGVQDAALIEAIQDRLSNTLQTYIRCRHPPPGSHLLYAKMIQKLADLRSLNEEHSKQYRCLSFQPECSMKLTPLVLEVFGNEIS
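VDR–SRC2-3 interaction, FP format. Cmpds 23 nl via pintool, brief spin, 2 h ambient incubation.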
TRb-SRC2 inh – disrupts binding of human TR beta to SRC2; P10828; TRbeta-SRC2 peptide binding, fluorescence polarization; receptor liganded with 1 µM T3; Potency, µM (doses to about 106 µM), hits mostly inhibitors; 280,000 compounds, 0.065% hits; note: nearly all actives have a fitted effect of over 50% in size
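Assay buffer: 20 mM Tris-HCl, 100 mM NaCl, 10% glycerol, 1 mM EDTA, 0.01% NP-40, 1 mM DTT, 1 uM T3, 5% DMSO; TRb LBD 0.6 uM, Texas Red SRC2 20 nM; FP after 5 hr.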
USP1-UAF1 confirm – USP1-UAF1 deubiquitinase inhibition validated. shares compounds with VDR inh. Ub-Rhodamine cleavage, fluorescence kinetic read. Potency, µM (series often up to 56.8 µM), most hits filed as inhibitors. 50 compounds, 50% hits
VDR inh confirm – inhibits human vitamin D receptor, primary hit validation. Potency, µM, usual class: inhibitors. VDR-coactivator inhibition assay, qHTS confirmation. AID 602199. 840 compounds, 89% hits. shares compounds with VDR inh
VDR FP – blocks human VDR-coactivator binding in fluorescein assay. shares compounds with VDR inh. VDR-coactivator binding, fluorescein fluorescence polarization. Potency, µM (titrated, usually from 57.1 µM), hits mostly inhibitors. 840 compounds, 48% hits
VDR bla reporter – confirmation of human vitamin D receptor inhibitors in reporter cells; shares compounds with VDR inh; VDR beta-lactamase reporter cells, FRET ratio; cells co-treated with VDR agonist LG190178; Potency, µM (highest dose often 46.1 µM), usual class: inhibitors; 840 compounds, 23% hits
VDR viability – counter-screen for vitamin D receptor inhibitors: cytotoxicity; shares compounds with VDR inh; cytotoxicity counter-screen, cell viability, qHTS; Potency, µM (titrated, usually from 48.3 µM), hits mostly cytotoxic; 840 compounds, 18% hits; AID 602204; note: nearly all actives have a fitted effect of over 75% in size
A number is an active result; [ ] = another dose, or the depositor's remark. Unless noted, calls come from the whole dose curve; as a rule, active = well fitted curve in the direction sought with a large enough effect; inconclusive = small, poorly fitted or top-dose-only effect, or another doubt; inactive = no such curve, though single readings can be large; an effect the other way counts as inactive or inconclusive.

What do the screens show for `CN1C(=O)C(=Cc2ccccc2Oc2ccc(Cl)cc2)C(=O)N(C)C1=O`?
KAT2A inh: inactive; RGS12 GoLoco inh: inactive; TexasRed fluor: inactive; VDR inh: 28.2µM; TRb-SRC2 inh: inactive; VDR inh confirm: 16.8; VDR FP: 17.8µM; VDR bla reporter: inactive; VDR viability: inactive

How did O=C1C(=O)c2ccccc2-c2ccccc21 do in these assays?
KAT2A inh: inactive; RGS12 GoLoco inh: inactive; TexasRed fluor: inactive; VDR inh: 10µM; TRb-SRC2 inh: inconclusive; VDR inh confirm: 5.97; VDR FP: 3.16µM; VDR bla reporter: 3.66µM; VDR viability: 1.78µM

Results for CC1(C)[C@@H]2CC[C@]1(C)CN(CCC[N+](C)(C)C)C2 ?
RGS12 GoLoco inh: inactive[14.2 µM]

How did O=C1NC(=O)N(Cc2ccc(F)cc2)C(=O)/C1=C/c1cccs1 do in these assays?
KAT2A inh: inactive; RGS12 GoLoco inh: inactive; TexasRed fluor: inactive; VDR inh: 50.1µM; TRb-SRC2 inh: inactive; VDR inh confirm: 11.9; VDR FP: inconclusive; VDR bla reporter: inactive; VDR viability: inactive

Results for CC1CCN(C(CC(=O)c2ccccc2)C(=O)c2ccccc2)CC1 (stereo not given) ?
VDR inh: 25.1µM; VDR inh confirm: 10.6; VDR FP: inconclusive; VDR bla reporter: inconclusive; VDR viability: inconclusive

What do the screens show for `COc1cc(/C=C2\C(=O)NC(=O)N(c3ccccc3)C2=O)cc(OC)c1O`?
KAT2A inh: inactive; RGS12 GoLoco inh: inactive; TexasRed fluor: inactive; VDR inh: inactive; TRb-SRC2 inh: inactive

Results for C=CCN1C(=O)/C(=C/c2ccc(Br)s2)C(=O)NC1=S ?
KAT2A inh: inactive; VDR inh: 20µM; VDR inh confirm: 4.23; VDR FP: inactive; VDR bla reporter: inconclusive; VDR viability: inactive

Results for COc1ccc(-n2c(=S)[nH]c3c(sc(=S)n3-c3ccccc3)c2=O)c(OC)c1 ?
KAT2A inh: inactive; RGS12 GoLoco inh: inactive; TexasRed fluor: inactive; VDR inh: 35.5µM; TRb-SRC2 inh: inactive; VDR inh confirm: 3.36; VDR FP: inconclusive; VDR bla reporter: inactive; VDR viability: inactive

What do the screens show for `O=C1NC(=O)C(=Cc2ccc(-c3ccc(Cl)cc3)o2)C(=O)N1`?
KAT2A inh: inactive; VDR inh: inconclusive

Results for CN1C[C@H](C(=O)N[C@@]2(C)O[C@@]3(O)[C@H]4CCCN4C(=O)[C@@H](Cc4ccccc4)N3C2=O)C=C2c3cccc4[nH]cc(c34)C[C@@H]21 ?
RGS12 GoLoco inh: inactive[14.2 µM]

Results for O=C(O)[C@@H](O)[C@@H](O)C1[O][Sb][O][C@@H]1CO (stereo not given in full) ?
RGS12 GoLoco inh: inactive[14.2 µM]

What do the screens show for `CN1C(=O)NC(=O)/C(=C\C=C\c2ccccc2[N+](=O)[O-])C1=O`?
KAT2A inh: inactive; RGS12 GoLoco inh: inactive; TexasRed fluor: inactive; VDR inh: 11.2µM; TRb-SRC2 inh: inactive; VDR inh confirm: 4.23; VDR FP: inconclusive; VDR bla reporter: inconclusive; VDR viability: inactive

What do the screens show for `FC(F)(F)c1nc2ccc(SSc3ccc4nc(C(F)(F)F)[nH]c4c3)cc2[nH]1`?
RGS12 GoLoco inh: inactive[14.2 µM]

What do the screens show for `O=C1NC(=O)C(=Cc2cccc(OCCOc3ccccc3)c2)C(=O)N1`?
KAT2A inh: inactive; VDR inh: inconclusive

How did C=CCN1C(=O)/C(=C\c2ccc(N3CCOCC3)o2)C(=O)NC1=S do in these assays?
KAT2A inh: inactive; RGS12 GoLoco inh: inactive; TexasRed fluor: inactive; VDR inh: inactive; TRb-SRC2 inh: inactive

What do the screens show for `O=c1[nH]c2ccccc2n1C1CCN(CCCC(c2ccc(F)cc2)c2ccc(F)cc2)CC1`?
KAT2A inh: inactive; RGS12 GoLoco inh: inactive; TexasRed fluor: inactive; VDR inh: inconclusive; TRb-SRC2 inh: inactive; USP1-UAF1 confirm: inconclusive

What do the screens show for `O=[N+]([O-])/C=C/c1cn(Cc2ccc(Cl)cc2)c2ccccc12`?
KAT2A inh: inactive; RGS12 GoLoco inh: inactive; TexasRed fluor: inactive; VDR inh: 25.1µM; TRb-SRC2 inh: inactive; VDR inh confirm: 10.6; VDR FP: inconclusive; VDR bla reporter: inconclusive; VDR viability: inconclusive

What do the screens show for `COC(=O)c1c(C)ccc2c(O)c3c(cc12)C(=O)c1c2c(cc(O)c1C3=O)[C@@]1(C)O[C@@](C)(O2)[C@@H](O)[C@H](N(C)C)[C@H]1O`?
RGS12 GoLoco inh: inactive[14.2 µM]

Results for Cc1nn(Cc2ccccc2)c(C)c1C=C1C(=O)NC(=S)NC1=O ?
KAT2A inh: inactive; RGS12 GoLoco inh: inactive; TexasRed fluor: inactive; VDR inh: 25.1µM; TRb-SRC2 inh: inactive; VDR inh confirm: 9.47; VDR FP: inconclusive; VDR bla reporter: inconclusive; VDR viability: inactive

What do the screens show for `O=C1NC(=O)N(CCc2ccc(F)cc2)C(=O)/C1=C\C=C\c1ccccc1`?
KAT2A inh: inactive; RGS12 GoLoco inh: inactive; TexasRed fluor: inactive; VDR inh: inconclusive; TRb-SRC2 inh: inactive

How did COc1cc2[nH]c(=S)n(-c3ccccc3)c(=O)c2cc1OC do in these assays?
KAT2A inh: inactive; RGS12 GoLoco inh: inactive; TexasRed fluor: inactive; VDR inh: inactive; TRb-SRC2 inh: inactive

How did O=C1CC(N2CCC(n3c(=O)[nH]c4ccccc43)CC2)C(=O)N1c1ccc(F)cc1 (stereo not given) do in these assays?
KAT2A inh: inactive; RGS12 GoLoco inh: inactive; TexasRed fluor: inactive; VDR inh: inactive; TRb-SRC2 inh: inactive

What do the screens show for `CSc1ccc2c(c1)c(CCN)c(C)n2Cc1ccccc1Cl`?
RGS12 GoLoco inh: inactive[14.2 µM]

What do the screens show for `CC1COC2=C1C(=O)C(=O)c1c2ccc2c1CCCC2(C)C` (stereo not given)?
KAT2A inh: 28.2µM; RGS12 GoLoco inh: inactive; TexasRed fluor: inactive; VDR inh: 7.08µM; TRb-SRC2 inh: inactive; VDR inh confirm: inconclusive; VDR FP: 14.1µM; VDR bla reporter: inactive; VDR viability: inactive

How did O=S(=O)(/C(=C\c1ccc(C(F)(F)F)cc1)c1nc2ccccc2[nH]1)c1ccccc1 do in these assays?
VDR inh: 14.1µM; VDR inh confirm: 2.67; VDR FP: inconclusive; VDR bla reporter: 5.17µM; VDR viability: inconclusive

Assay outcomes from PubChem.
